Screens as filed in PubChem.
TRPM1 prom inh = inhibitors of MITF-driven TRPM1 promoter in melanoma cells; SK-MEL-5 TRPM1 promoter luciferase, 24 h; inhibition, % at 12.5 µM; actives 0.83% (n = 330,000); AID 488899;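 active means mean inhibition across replicates of 60% or more, whatever share of single replicates reaches that level; inconclusive means some that reach 60%, reason not given; inactive means mean inhibition across replicates below 60%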
TROY signal inh = TROY signaling inhibition | actives 0.98% (n = 360,000) | Q293 LMP1-TROYcd NF-kB luciferase reporter, 4 h | inhibition, % at 10 µM;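 active means compounds whose plate-normalised and pattern-corrected inhibition of the luciferase reporter signal at the single screening dose is 50% or more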
EBV LMP1 NFkB = Epstein-Barr LMP1 NF-kappaB reporter inhibition; inhibition, % at 12.5 µM; actives 0.69% (n = 350,000); AID 504558; LMP1-induced NF-kappaB luciferase reporter cells, luminescence; in the data active means inhibition above about 41%; inconclusive means no clear call, values can overlap the other calls;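 further: 0% = neutral control wells and 100% = reference inhibitor control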
TWEAK Fn14 block = TWEAK-Fn14 signaling inhibition; TWEAK-stimulated Fn14 reporter cells, luciferase luminescence, 8 h; AID 1159606; actives 2% (n = 360,000); inhibition, % at 10 µM; in the data active means inhibition above about 50%
Shn3 3UTR inh = inhibitors of Schnurri-3 3'UTR reporter in osteoblasts. actives 0.52% (n = 360,000). AID 588674. Clone20 osteoblast Shn3 3'UTR firefly luciferase, 24 h. inhibition, % at 12.5 µM;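 active means mean inhibition of at least 75% with every replicate also reaching 75%; inconclusive means mean inhibition at least 75% but some replicate below; inactive means mean inhibition below 75%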;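 further: 0% = median of neutral control wells and 100% = pilot-screen positive control compound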
Peg3 prom inh-1 = inhibitors of Peg3 promoter. inhibition, % at 20 µM. HeLa PEG-Prom luciferase reporter, luminescence, overnight. actives 1.7% (n = 360,000). AID 588405;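 active means inhibition of at least 50% at 20 µM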
Peg3 prom inh-2 = Peg3 promoter inhibition confirmation; shares compounds with Peg3 prom inh-1; HeLa PEG-Prom luciferase reporter, luminescence, overnight; inhibition, % at 20 µM; actives 84% (n = 1,300); AID 602417;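 active means at 20 µM dose, 40% or more inhibition averaged across four replicates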
* marks the source's active call; other numbers are inactive results; ? = inconclusive; / = no result shown. Shown are actives, neighbours in structure and some others; about 4.1% of the full set was active somewhere.

SMILES	TRPM1 prom inh	TROY signal inh	EBV LMP1 NFkB	TWEAK Fn14 block	Shn3 3UTR inh	Peg3 prom inh-1	Peg3 prom inh-2
CCc1nc2c(OCc3ccccc3C)cccn2c1N(C)C(=O)c1ccc(C)cc1	/	19	/	12	5	10	/
Cc1nn(C2CCS(=O)(=O)C2)c(Cl)c1/C=C/C(=O)OCC(=O)c1c[nH]c2ccccc12 (centres undefined)	25	37	9	38	47	26	/
CCOC(=O)C1=CCN(S(=O)(=O)c2ccccc2C)C1c1cccc(Br)c1 (centres undefined)	/	-6	/	-12	-31	41	/
Cc1c(NC(=O)c2cccc(NC(=O)COc3ccccc3)c2)c(=O)n(-c2ccccc2)n1C	3	6	7	-1	-27	-12	/
CCN(CC)CCN1CCN(c2cncc(-c3ccc4ccccc4c3)n2)CC1	/	-12	/	-28	-23	71*	90*
O=C(CN1CCN(c2ccccc2O)CC1)Nc1ccc2c(c1)OCCCO2	8	-5	6	-2	5	-7	/
O=C(NC(=O)c1ccccc1)Nc1ccccn1	81*	73*	71*	95*	61	90*	77*
COc1cccc(CNC(=O)CCS(=O)(=O)c2cc3c(cc2C)NC(=O)CO3)c1	8	9	13	-28	-6	12	/
O=C(Nc1cccc(Cl)c1)Nc1nc(-c2ccc(Cl)cc2)cs1	16	/	10	25	37	-31	/
C[C@H](CO)N1C[C@H](C)[C@@H](CN(C)Cc2ccccc2)Oc2c(NC(=O)Cc3ccccc3)cccc2C1=O	11	11	-1	12	9	27	/
O=S(=O)(c1ccc(Br)cc1)N1CCN(c2cc(-c3ccccc3)nc3ncnn23)CC1	-11	-10	11	25	50	6	/
C=C1CC(Cn2cc(Br)c(=O)[nH]c2=O)(c2ccc(-c3ccccc3)cc2)OC1=O (centres undefined)	109*	49	17	83*	95*	100*	98*
O=C(N/N=C(\c1ccccc1)c1ccccn1)c1cccc([N+](=O)[O-])c1	83*	-10	36	-28	92*	51*	62*
Clc1ccc(Sc2oc(/C=N/n3cnnc3)cc2Br)cc1	3	1	-12	12	-2	-7	/
COc1ccc(NC(=O)c2cc3c(CO)cnc(C)c3oc2=Nc2cccc(F)c2)c(OC)c1	11	13	47*	-7	-12	59*	17
CCOC(=O)/C(=C\c1ccccc1)C(=O)CCN1CCOCC1	84*	0	1	21	21	97*	86*
N#Cc1cc2c(nc1SC1CC(=O)N(c3ccccc3)C1=O)CCC2 (centres undefined)	65*	83*	52*	100*	51	57*	59*
CCOC(=O)c1cccc(NC(=O)/C=C/c2ccc3c(c2)OCO3)c1	6	51*	9	70*	-28	-98	/
Fc1cc(Br)ccc1COc1ccc(-c2nnco2)cc1	-118	-73	-15	-29	-79	-336	/
Cc1nnc(Cc2ccco2)c2n[nH]c(C)c12	/	-10	1	4	-24	-3	/
CN(C)c1ccc(NC(=S)c2ccccn2)cc1	79*	81*	73*	99*	62	90*	66*
CC(=O)Nc1ccc(S(=O)(=O)/N=C2\C(=O)c3ccccc3C([O-])=C2n2cc[n+](-c3ccccn3)c2)cc1	48	6	39	12	/	-2	/
Clc1cccc(Nc2nc(-c3ccncc3)nc3ccccc23)c1	5	21	-5	-2	12	83*	/
O=C(CN1C(=O)NC2(CCCC2)C1=O)Nc1nc2ccccc2[nH]1	-8	-11	-3	2	10	-11	/
Cc1cc(C)c2nc(NNC(=O)c3ccc(S(=O)(=O)N4CCCCC4)cc3)sc2c1	/	-3	31	-23	11	55*	66*
COc1ccc(N2C(=O)CC(Cc3ccccc3)C2=O)cc1 (centres undefined)	-7	-11	-1	-8	-5	-6	/
CCCCN(C)C(=O)c1ccc(Nc2nc(C(N)Cc3ccccc3)cs2)nc1 (centres undefined)	/	4	/	14	14	40	/
